Experimental data from PubChem BioAssay (EPA / NIEHS).
Some compounds were tested as several samples or in several runs, with calls that do not always agree. The source made the active and inactive calls. Rule for the calls: active = hit-call score of the fitted dose curve at least 0.9, where 1 is the maximum; inactive = score below 0.9.

These molecules were tested on Hypoxia-inducible factor 1-alpha (Homo sapiens) (UniProt Q16665) (assay: LTEA_HepaRG_HIF1A: Life Technologies and Expression Analysis (LTEA) Assay for Hypoxia-inducible factor 1 (HIF1A) Trancription factor using HepaRG (AID 2283503;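 note: HIF1A transcript by TaqMan qRT-PCR normalized to ACTB GAPDH and POLR2A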)). Conditions: mRNA level, 48 h; actives raise or lower the signal.
Protocol: LTEA_HepaRG is a cell based, multiplexed-readout assay that uses HepaRG, a human liver cell line, with measurements taken at 48 hours after chemical dosing on a 96-well plate.LTEA_HepaRG_HIF1A is one of 102 assay component(s) measured in the LTEA HepaRG cell culture assay. It is a marker of Cell proliferation, survival, death.Data from the assay component LTEA_HepaRG_HIF1A was analyzed into 1 endpoint. This assay endpoint, LTEA_HepaRG_HIF1A, was analyzed with bidirectional fitting relative to DMSO as the negative control and baseline of activity. Using a type of inducible reporter, measures of mRNA induction for gain or loss-of-signal activity can be used to understand regulation of transcription factor activity. To generalize the intended target to other relatable targets, this assay endpoint is annotated to the dna binding intended target family, where the subfamily is basic helix-loop-helix protein.
A total of 1060 chemcials from the ToxCast library were tested in eight-point concentration-response experiments. Cell culture and cytotoxicity assays were conducted at Thermo Fisher Scientific's Custom Services facility (Madison, WI). A single lot of human HepaRG cells (Thermo Fisher Scientific, Frederick, MD) was used for the cell culture experiments. 96-well format collagen type I coated plates of human HepaRG cells were prepared using established methods. Briefly, cryopreserved HepaRG cells were thawed, plated at a density of approximately 100,000 cells/well in HepaRG Thaw, Plate, and General Purpose media (HPRG770, Thermo Fisher Scientific), and incubated for 48 hours. 0.5% DMSO was selected as vehicle control to balance the requisite need of DMSO in HepaRG cultures to maintain differentiation (for example, baseline metabolism, proportions of hepatocytes vs. cholangiocytes), while enabling further hepatic receptor pathway activation (for example, PXR and CAR) in response to chemical exposure. 48 hours after plating, the culture medium was replaced with HepaRG Serum-Free Incudtion Media. Cells were exposed to each test chemical in duplicate and maintained in CO2 incubators for another 48 hours. Chemical plates were thawed to room temperature and 200x concentrations of treatment groups were prepared. 8-point conentration-reponse curves were made with the highest exposure at 100 uM, followed by half-log dilutions, all in 0.5% DMSO. Each test plate contained variouse controls, induction positive controls (1mM phenobarbital), cytotoxicity positive controls ([…] aflatoxin B1), vehicle controls (0.5% DMSO), and total lysis controls (0.5% DMSO). Cell morphology images were taken using an Essen IncuCyte FLR automated microscope, with six 96-well plates imaged in about 24 minutes. Images were captured and exported and JPEG files. Spent culture media was transfered to black-well plates for the LDH assay, and remaining media was sorted at -80 C for later use. Cells were treated with RLT buffer and frozen until shipped for gene expression analysis. Total RNA was isolated from the cell suspension in 75 uL of Buffer RLT (Qiagen, Germantown, MD 20874) by Quintiles/Expression Analysis (Durham, NC) using a custom isolation procedure. Total RNA from each plate well was transferred to a preamplification plate. Fluidigm's 96.96 Dynamic ArrayTM (Fluidigm, Amsterdam, the Netherlands) technology was used for gene expression analyses by quantitative reverse transcription polymerase chain reaction (qRT-PCR, performed by Quintiles/Expression Analysis, Durham, NC)89. Standard TaqManTM Assays (Applied Biosystems/ThermoFisher Scientific, Foster City, CA) were used to assess the expression of 93 genes selected based on their selectivity and sensitivity to important hepatic receptors known to be modulated by environmental chemicals; importance in human hepatocyte functionality; and hepatotoxicity. […]

Hypoxia-inducible factor 1-alpha (Homo sapiens), sequence (Q16665 whole entry, looked up): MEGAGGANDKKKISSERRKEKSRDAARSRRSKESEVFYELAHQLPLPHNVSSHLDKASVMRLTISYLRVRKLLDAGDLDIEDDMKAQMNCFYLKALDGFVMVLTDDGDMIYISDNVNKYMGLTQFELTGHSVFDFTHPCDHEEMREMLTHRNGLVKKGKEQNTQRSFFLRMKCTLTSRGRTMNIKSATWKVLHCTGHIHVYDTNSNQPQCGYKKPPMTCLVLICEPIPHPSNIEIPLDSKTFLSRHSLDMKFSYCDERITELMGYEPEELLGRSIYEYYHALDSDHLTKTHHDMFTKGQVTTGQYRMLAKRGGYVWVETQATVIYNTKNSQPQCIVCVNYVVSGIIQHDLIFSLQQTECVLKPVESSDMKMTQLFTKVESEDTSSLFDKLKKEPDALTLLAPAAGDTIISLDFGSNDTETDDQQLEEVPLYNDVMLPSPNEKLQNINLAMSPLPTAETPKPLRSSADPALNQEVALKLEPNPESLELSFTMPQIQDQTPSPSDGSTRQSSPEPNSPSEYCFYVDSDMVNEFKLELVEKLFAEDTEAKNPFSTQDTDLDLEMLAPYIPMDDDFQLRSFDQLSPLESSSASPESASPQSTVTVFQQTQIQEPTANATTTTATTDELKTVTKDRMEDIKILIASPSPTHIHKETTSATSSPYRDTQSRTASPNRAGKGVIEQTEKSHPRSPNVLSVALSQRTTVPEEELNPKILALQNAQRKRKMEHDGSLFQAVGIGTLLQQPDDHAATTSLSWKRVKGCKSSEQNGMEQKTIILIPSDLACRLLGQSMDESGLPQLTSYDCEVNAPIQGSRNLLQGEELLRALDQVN

Which outcome does the source give for CCN(CC)C(=O)SCc1ccc(Cl)cc1 here?
Its outcome is “inactive”.

How did the outcome turn out when CC(C)(C)C(O)C(Oc1ccc(Cl)cc1)n1cncn1 (stereo not given) was run?
The outcome was “inactive”.

CC(C)(C)C(O)/C(=C\c1ccc(Cl)cc1Cl)n1cncn1 (stereo not given) was tested. Which AC50 did it give?
The AC50 was 82.3 µM (active).

How did the outcome turn out when COP(=S)(OC)Oc1ccc([N+](=O)[O-])cc1 was run?
Its outcome is “inactive”.

O=C(O)C(F)(F)C(F)(F)C(F)(F)C(F)(F)C(F)(F)C(F)(F)C(F)(F)F was tested. Which outcome did it give?
The outcome was “inactive”.

CNC(=O)CSP(=S)(OC)OC was tested. Which outcome did it give?
Its outcome is “inactive”.

CCCN(CCC)c1c([N+](=O)[O-])cc(C(F)(F)F)cc1[N+](=O)[O-] was tested. Which outcome did it give?
Its outcome is “inactive”.

For CC(C)OC(=O)Nc1cccc(Cl)c1, which outcome is on record?
The outcome was “inactive”.

For CCOC1Oc2ccc(OS(C)(=O)=O)cc2C1(C)C (stereo not given), which outcome is on record?
The outcome was “inactive”.

For CCC(C)(NC(=O)c1cc(Cl)c(C)c(Cl)c1)C(=O)CCl (stereo not given), which outcome is on record?
Its outcome is “inactive”.

How did the outcome turn out when O=C(O)CCCOc1ccc(Cl)cc1Cl was run?
The outcome was “inactive”.

O=C(Nc1ccccc1)Nc1cnns1 was tested. Which outcome did it give?
Its outcome is “inactive”.

For CNC(=O)Oc1ccccc1OC(C)C, which outcome is on record?
The outcome was “inactive”.

O=S1OCC2C(CO1)C1(Cl)C(Cl)=C(Cl)C2(Cl)C1(Cl)Cl (stereo not given) was tested. Which outcome did it give?
The outcome was “inactive”.

Which AC50 does the source give for Oc1cc(Cl)ccc1Oc1ccc(Cl)cc1Cl here?
Its AC50 is 79 µM (active).

What about the outcome of the same molecule?
Its outcome is “inactive”.

How did the outcome turn out when CCOCN(C(=O)CCl)c1c(C)cccc1CC was run?
Its outcome is “inactive”.

How did the outcome turn out when O=C(NC(=O)c1c(F)cccc1F)Nc1ccc(OC(F)(F)C(F)OC(F)(F)F)c(Cl)c1 (stereo not given) was run?
The outcome was “inactive”.

With O=[N+]([O-])c1c(Cl)c(Cl)c(Cl)c(Cl)c1Cl as the molecule, how does the outcome read?
The outcome was “inactive”.

With O=S(=O)(O)C(F)(F)C(F)(F)C(F)(F)C(F)(F)C(F)(F)C(F)(F)C(F)(F)C(F)(F)F as the molecule, how does the outcome read?
Its outcome is “inactive”.

How did the outcome turn out when CCCN(CCOc1c(Cl)cc(Cl)cc1Cl)C(=O)n1ccnc1 was run?
Its outcome is “inactive”.

For N#Cc1c(Cl)c(Cl)c(Cl)c(C#N)c1Cl, which outcome is on record?
Its outcome is “inactive”.

How did the outcome turn out when CNC(=O)/C=C(\C)OP(=O)(OC)OC was run?
Its outcome is “inactive”.

With COP(=S)(OC)Oc1ccc(SC)c(C)c1 as the molecule, how does the outcome read?
The outcome was “inactive”.

For COc1nn(CSP(=S)(OC)OC)c(=O)s1, which outcome is on record?
Its outcome is “inactive”.

Oc1ccc(Cl)cc1Cc1ccccc1 was tested. Which outcome did it give?
Its outcome is “inactive”.

C[C@H]1[C@H](c2ccc(Cl)cc2)SC(=O)N1C(=O)NC1CCCCC1 was tested. Which outcome did it give?
Its outcome is “inactive”.

CC1(c2ccc(Oc3ccccc3)cc2)OC(=O)N(Nc2ccccc2)C1=O (stereo not given) was tested. Which outcome did it give?
Its outcome is “inactive”.

For CCc1ccc(C(=O)NN(C(=O)c2cc(C)cc(C)c2)C(C)(C)C)cc1, which outcome is on record?
The outcome was “inactive”.

With CC1(C)C(C=C(Cl)Cl)C1C(=O)OC(C#N)c1ccc(F)c(Oc2ccccc2)c1 (stereo not given) as the molecule, how does the outcome read?
Its outcome is “inactive”.

How did the outcome turn out when OCCOc1ccccc1 was run?
Its outcome is “inactive”.

Which AC50 does the source give for CC[C@H](C)[C@H]1O[C@]2(C=C[C@@H]1C)C[C@@H]1C[C@@H](C/C=C(\C)[C@@H](O[C@H]3C[C@H](OC)[C@@H](O[C@H]4C[C@H](OC)[C@@H](O)[C@H](C)O4)[C@H](C)O3)[C@@H](C)/C=C/C=C3\CO[C@@H]4[C@H](O)C(C)=C[C@@H](C(=O)O1)[C@]34O)O2 (tested in a mixture with another compound) here?
Its AC50 is 19 µM (active).

How did the outcome turn out when Cc1[nH]c(=O)n(C(C)(C)C)c(=O)c1Cl was run?
The outcome was “inactive”.

With CC(C)N(C(=O)COc1nnc(C(F)(F)F)s1)c1ccc(F)cc1 as the molecule, how does the outcome read?
The outcome was “inactive”.

Which outcome does the source give for Clc1ccccc1-c1nnc(-c2ccccc2Cl)nn1 here?
The outcome was “inactive”.

N#CN was tested. Which outcome did it give?
The outcome was “inactive”.

For CCC(C)Nc1c([N+](=O)[O-])cc(C(C)(C)C)cc1[N+](=O)[O-] (stereo not given), which outcome is on record?
Its outcome is “inactive”.

C#CCN1C(=O)COc2cc(F)c(N3C(=O)C4=C(CCCC4)C3=O)cc21 was tested. Which outcome did it give?
The outcome was “inactive”.

With COP(=O)(OC)OC=C(Cl)Cl as the molecule, how does the outcome read?
Its outcome is “inactive”.

Which outcome does the source give for O=C(O)COc1ccc(Cl)cc1Cl here?
Its outcome is “inactive”.
